High-throughput results (PubChem)
This is a sample that favours compounds with a hit; in the whole collection about 11% have one here.
FBPA coupling cs: coupling enzyme interference in Giardia aldolase counter-screen. coupling enzyme system counterscreen, AmpLite Red fluorescence. activity change, negative = inhibition, % at 58.2 µM, hits read low. actives 0.67% (n = 290,000). AID 2472; in the data active = activity change below about -30%
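Counterscreen of the coupled detection system alone, without aldolase: glyceraldehyde-3-phosphate coupling enzymes plus AmpLite Red readout. Compounds at 57.5 uM final, 10 min RT preincubation, 20 min RT reaction, fluorescence 525/598 nm.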
Tau fluor counter: counter-screen for tau fibril formation inhibitors | tau K18 P301L Alexa594 fluorescence, heparin fibrillization | Potency, µM (highest dose often 57.7 µM), without a hit: top-dose activity change, negative = decrease | actives 0.93% (n = 280,000) | AID 1463; note: potency is the fitted concentration of half-maximal effect; nearly all actives have a fitted effect of over 55% in size
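Human K18 P301L tau (15 uM unlabeled plus 0.24 uM Alexa 594-labeled, final) in 100 mM sodium acetate pH 7 was mixed with compound and 20 uM heparin and incubated 6 hr at 37 C.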
Tau fibril FP: blocks human tau fibril formation measured by polarization. Potency, µM (doses to about 57.7 µM), for the others: at the top dose activity, negative = inhibition, actives largely listed as inhibitors. AID 1468. actives 0.39% (n = 280,000). K18 P301L tau heparin fibrillization, Alexa594 FP, 6 h; note: potency is the fitted concentration of half-maximal effect; nearly all actives have a fitted effect of over 55% in size
Target sequence (P10636 561-689 P618L limits assumed): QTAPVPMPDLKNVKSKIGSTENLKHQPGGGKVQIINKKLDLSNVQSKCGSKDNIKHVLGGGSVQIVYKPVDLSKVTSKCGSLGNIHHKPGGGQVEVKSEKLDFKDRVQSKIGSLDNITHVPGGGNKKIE
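Read-out: fluorescence polarization of Alexa 594-labeled tau (0.24 uM), 555 nm excitation, 632 nm emission. Mixtures held 15 uM unlabeled K18 P301L, compound and 20 uM heparin, pH 7 acetate buffer, incubated 6 hr at 37 C.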
Tau ThT inhib: tau fibrillization inhibition (ThT binding) | P10636 | recombinant tau K18 P301L, heparin-induced fibrillization, ThT fluorescence | Potency, µM (series often up to 57.4 µM), for the others: top-dose activity, negative = inhibition, hits mostly inhibitors | actives 2.1% (n = 270,000) | AID 1460; note: potency is the fitted concentration of half-maximal effect; nearly all actives have a fitted effect of over 55% in size
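Fibril formation assay: tau K18 P301L at 15 uM with trace Alexa 594 label, heparin inducer 20 uM, pH 7 sodium acetate buffer, 37 C for 6 hr; endpoint ThT signal.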
G9a block: blocks human histone lysine methyltransferase G9a; AID 504332; Potency, µM (top dose mostly 102 µM), for inactives: top-dose activity, negative = inhibition, actives largely listed as inhibitors; actives 8.8% (n = 350,000); G9a H3K9 monomethylation, AlphaScreen, 2 h; note: potency is the fitted concentration of half-maximal effect; nearly all actives have a fitted effect of over 75% in size
Target sequence (Q96KQ7 913-1193 limits assumed): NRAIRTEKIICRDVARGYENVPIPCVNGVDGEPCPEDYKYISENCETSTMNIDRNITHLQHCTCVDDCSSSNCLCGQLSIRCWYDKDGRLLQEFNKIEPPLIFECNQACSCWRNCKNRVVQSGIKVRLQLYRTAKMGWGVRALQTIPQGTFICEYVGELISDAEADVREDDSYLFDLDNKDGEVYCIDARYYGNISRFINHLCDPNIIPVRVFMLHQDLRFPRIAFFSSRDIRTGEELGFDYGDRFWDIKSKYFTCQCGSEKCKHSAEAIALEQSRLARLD
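Step 1: enzyme (final 20 nM) with compound, 15 min RT. Step 2: substrate peptide 500 nM and SAM 20 uM, 2 h RT. Step 3: anti-H3K9me1 antibody and AlphaScreen beads, 10 min, then plate read.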
Sfp PPTase inh: Sfp phosphopantetheinyl transferase inhibition | AID 1490 | Q9F4F7 | Potency, µM, without a hit: largest response in the series, negative = inhibition, usual class: inhibitors | Biochemical Sfp PPTase activity, qHTS | actives 3.5% (n = 310,000);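 note: the enzyme is Sfp with the accession as filed and its product quenches rhodamine fluorescence; potency is the fitted concentration of half-maximal effect; 0% = enzyme reaction without inhibitor and -100% = no enzyme wells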
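With Hepes-Na pH 7.6 buffer containing 10 mM MgCl2, Sfp (15 nM) modified BHQ-2-YbbR (12.5 uM) using rhodamine-CoA (5 uM). Two reads 30 minutes apart at 525/598 nm yielded each well's rate.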
Starred values were filed as active, the others as inactive; [ ] = remark or other dose. Unless noted, calls come from the whole dose curve; as a rule, active = well fitted curve in the direction sought with a large enough effect; inconclusive = small, poorly fitted or top-dose-only effect, or another doubt; inactive = no such curve, though single readings can be large; an effect the other way counts as inactive or inconclusive. Unless noted, % is set by controls: 0 for no effect and ±100 for the full control effect.

For O=C(Nc1ccc(S(=O)(=O)Nc2ccccc2)cc1)c1ccc(CN2CCOCC2)cc1 the results were FBPA coupling cs 0, Tau fluor counter -34%, Tau fibril FP inconclusive, Tau ThT inhib 12%, G9a block -32% and Sfp PPTase inh -1%.
`Cc1cccc(C)c1NC(=S)Nc1c(C)n(C)n(-c2ccccc2)c1=O` gave FBPA coupling cs 4, Tau fluor counter 2%, Tau fibril FP 4%, Tau ThT inhib 1%, G9a block 0.79µM* and Sfp PPTase inh 7%.
For Cc1cccc(CS(=O)(=O)c2ncc(Cl)c(C(=O)Nc3nnc(C(C)C)s3)n2)c1 the results were Tau fluor counter -19%, Tau fibril FP -18%, Tau ThT inhib inconclusive, G9a block inconclusive and Sfp PPTase inh -29%.
CN1CCN(CCCNC(=O)c2ccc(/C=C3\Oc4ccccc4N(Cc4ccccc4F)C3=O)cc2)CC1 was read as FBPA coupling cs 3, G9a block inconclusive and Sfp PPTase inh 56µM*.
COc1ccc(OC)c(C(c2c(O)nc(SC)[nH]c2=O)c2c(O)nc(SC)[nH]c2=O)c1 was read as FBPA coupling cs 4, G9a block 50µM* and Sfp PPTase inh inconclusive.
Screening O=C1c2ccccc2NC(c2cccc(O)c2)N1O (centres undefined) returned FBPA coupling cs -1, G9a block 45µM* and Sfp PPTase inh -13%.
`CCOC(=O)c1c(S(=O)(=O)N2CCCC(C(=O)NCc3ccccc3Cl)C2)c(C)n(C)c1C` (centres undefined) gave Tau fluor counter -5%, Tau fibril FP -4%, Tau ThT inhib -2% and G9a block 6%[59 µM].
`CCOc1ccccc1NC(=S)N1CCC(c2nc3ccccc3o2)CC1` gave FBPA coupling cs 3, Tau fluor counter -10%, Tau fibril FP -13%, Tau ThT inhib -10%, G9a block -5%[59 µM] and Sfp PPTase inh -3%.
Screening Cc1cc(Cl)c2c(c1)[C@]1(C(=O)N2)[C@@H]2C(=O)N(Cc3ccccc3)C(=O)[C@@H]2[C@@H]2CCCN21 returned FBPA coupling cs -19, Tau fluor counter -10%, Tau fibril FP 11%, Tau ThT inhib inconclusive, G9a block 45µM* and Sfp PPTase inh -14%.
Screening Cc1ccc(Nc2c(-c3ccc(C)o3)nc3cnccn23)cc1 returned FBPA coupling cs 1, Tau fluor counter -22%, Tau fibril FP inconclusive, Tau ThT inhib inconclusive, G9a block 32µM* and Sfp PPTase inh 10µM*.
`CC1(C)Cc2c(C#N)c(N3CCCC3)nc(-c3ccco3)c2CO1` gave FBPA coupling cs -1, Tau fluor counter -26%, Tau fibril FP inconclusive, Tau ThT inhib inconclusive, G9a block 35µM* and Sfp PPTase inh 18µM*.
`C=CCc1ccc(OCCCCNC2CCCC2)c(OC)c1` gave FBPA coupling cs 0, Tau fluor counter 3%, Tau fibril FP 5%, Tau ThT inhib -1%, G9a block 13µM* and Sfp PPTase inh -5%.
For COc1ccc(N(Cc2ccccc2)C(=O)c2nc(S(C)(=O)=O)ncc2Cl)cc1 the results were Tau fluor counter -9%, Tau fibril FP -16%, Tau ThT inhib -18% and G9a block 11µM*.
For CCOC(=O)c1c(-c2ccc(C)o2)csc1NC(=O)CSc1ncn[nH]1 the results were FBPA coupling cs 1, Tau fluor counter -29%, Tau fibril FP -3%, Tau ThT inhib -18%, G9a block inconclusive and Sfp PPTase inh 28µM*.
Screening COc1ccccc1NC(=S)N(CCc1c(C)[nH]c2ccccc12)Cc1cccs1 returned FBPA coupling cs -2, Tau fluor counter inconclusive, Tau fibril FP inconclusive, Tau ThT inhib inconclusive, G9a block inconclusive and Sfp PPTase inh 17%.
Screening CCOC(=O)c1ccc(-n2c(-c3ccco3)nc3ccccc3c2=O)cc1 returned FBPA coupling cs 1, Tau fluor counter -2%, Tau fibril FP -6%, Tau ThT inhib -14%, G9a block -5% and Sfp PPTase inh 4%.
For CN1C/C(=C/c2ccncc2)C(=O)/C(=C/c2ccncc2)C1 the results were FBPA coupling cs -13, G9a block 50µM* and Sfp PPTase inh 2%.
For CSc1ccc(CN2CCSCC2)cc1 the results were FBPA coupling cs -3, G9a block 13µM* and Sfp PPTase inh -6%.
Cc1ccc(C(=O)NC2(C(F)(F)F)N=C3SCCN3C2=O)cc1 (centres undefined) was read as FBPA coupling cs 3, Tau fluor counter -1%, Tau fibril FP 5%, Tau ThT inhib -4%, G9a block 1%[12.7 µM] and Sfp PPTase inh 12%.
For CC(NCc1ccccc1)C1COc2ccccc2O1 (centres undefined) the results were FBPA coupling cs 0, Tau fluor counter -6%, Tau fibril FP -9%, Tau ThT inhib -13%, G9a block 32µM* and Sfp PPTase inh -9%.
Cc1[nH]c2ccccc2c1N=Nc1ccc(F)cc1 was read as FBPA coupling cs -2, Tau fluor counter 14µM*[quencher], Tau fibril FP -2%, Tau ThT inhib 13µM*, G9a block 40µM* and Sfp PPTase inh 20%.
For O=C(COc1ccc(Cl)cc1)NCc1ccc(F)cc1 the results were FBPA coupling cs 0, G9a block 0% and Sfp PPTase inh -3%.
`O=C1[C@H]2[C@@H](c3ccc(F)cc3)N3C(=O)N(c4ccc(Br)cc4)C(=O)[C@@]3(Cc3ccccc3)[C@H]2C(=O)N1C1CCCCC1` gave FBPA coupling cs -10, G9a block -8% and Sfp PPTase inh 12%.
CS(=O)(=O)N1CCc2cc(C(=O)Nc3ccc(Cl)c(C(F)(F)F)c3)ccc21 was read as Tau fluor counter inconclusive, Tau fibril FP 20µM*, Tau ThT inhib 17% and G9a block -21%[59 µM].
`O=C(c1ccc2nc(N3CCCCC3)sc2c1)N1CCN(c2ccccn2)CC1` gave FBPA coupling cs -6, Tau fluor counter 6%, Tau fibril FP 10%, Tau ThT inhib -8%, G9a block 56µM* and Sfp PPTase inh -2%.
Screening O=C1c2ccccc2C(=O)N1CCc1c[nH]c2ccccc12 returned FBPA coupling cs 0, Tau fluor counter inconclusive, Tau fibril FP 12%, Tau ThT inhib -8%, G9a block -29% and Sfp PPTase inh -12%.
COc1ccc(/C=C2\Sc3ccc(C(=O)NCC4CCCO4)cc3N(C)C2=O)cc1 (centres undefined) was read as FBPA coupling cs -1, G9a block 13µM* and Sfp PPTase inh 50µM*.
Screening Cc1ccc2nc(N(CCCN(C)C)C(=O)c3ccc(Br)s3)sc2c1 returned FBPA coupling cs 1, Tau fluor counter inconclusive, Tau fibril FP inconclusive, Tau ThT inhib 3%, G9a block inconclusive and Sfp PPTase inh -1%.
